Reference: PubChem BioAssay AID1159580 (chemical genetic matrix, 2015)
Values joined by “and” are separate entries in the source; they are usually repeats but may differ in a detail not shown here. Identical values can stand only once. The whole screen tested about 5,500 compounds, of which about 2,000 (36%) were called active. About 18% were inconclusive and are not listed. Rule as the data show it: active = normalized growth mostly below about 0.91 (no sharp cut-off); inconclusive = no clear call, values can overlap the other calls; inactive = mostly above about 0.92. The list shows a part of the results.

Assay: chemical genetic growth profiling, strain panel (AID 1159580);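 also: tested at 20 µM; growth read once vehicle control cultures reached saturation at 30 °C; 1 = growth at the plate median or of vehicle wells; lower values mean less growth of the strain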
Conditions: growth OD

Measured: normalized growth

O=c1n(CCCN2CCN(c3cccc(Cl)c3)CC2)nc2ccccn12
inactive: S. cerevisiae deletion strains, locus YJR066W, strain TOR1, active compounds read low 0.943 | S. cerevisiae deletion strains, locus YJR075W, strain HOC1, active compounds read low 0.94 and 0.981 | S. cerevisiae deletion strains, locus YKL009W, strain mrt4, active compounds read low 0.967 | S. cerevisiae deletion strains, locus YKL068W, active compounds read low 0.989 | S. cerevisiae deletion strains, locus YKL085W, strain MDH1 (second series), active compounds read low 0.992 | S. cerevisiae deletion strains, locus YKL085W, strain MDH1, active compounds read low 0.992 | S. cerevisiae deletion strains, locus YKL160W, strain elf1, active compounds read low 0.986 | S. cerevisiae deletion strains, locus YKL190W, strain CNB1, active compounds read low 0.986 | S. cerevisiae deletion strains, locus YKR001C, strain vps1, active compounds read low 0.972 | S. cerevisiae deletion strains, locus YKR026C, strain gcn3, active compounds read low 0.984 | S. cerevisiae deletion strains, locus YKR091W, strain srl3, active compounds read low 0.993 | S. cerevisiae deletion strains, locus YLL001W, strain dnm1, active compounds read low 0.986 | S. cerevisiae deletion strains, locus YLL026W, active compounds read low 0.986 | S. cerevisiae deletion strains, locus YLL041C, strain sdh2, active compounds read low 0.994 | S. cerevisiae deletion strains, locus YLR027C, strain aat2, active compounds read low 0.979 | S. cerevisiae deletion strains, locus YLR039C, strain RIC1, active compounds read low 0.975 | S. cerevisiae deletion strains, locus YLR058C, strain SHM2, active compounds read low 0.964 | S. cerevisiae deletion strains, locus YLR102C, strain apc9, active compounds read low 0.993 | S. cerevisiae deletion strains, locus YLR113W, strain HOG1, active compounds read low 1 | S. cerevisiae deletion strains, locus YLR221C, strain rsa3, active compounds read low 0.985 | S. cerevisiae deletion strains, locus YLR258W, strain gsy2, active compounds read low 0.99 | S. cerevisiae deletion strains, locus YLR262C, strain YPT6 (second series), active compounds read low 0.965 | S. cerevisiae deletion strains, locus YLR262C, strain YPT6, active compounds read low 0.948 | S. cerevisiae deletion strains, locus YLR268W, strain sec22, active compounds read low 0.98 | S. cerevisiae deletion strains, locus YLR320W, strain mms22, active compounds read low 0.966 | S. cerevisiae deletion strains, locus YLR330W, strain CHS5, active compounds read low 0.989 | S. cerevisiae deletion strains, locus YLR342W, strain FKS1 (second series), active compounds read low 1.04 | S. cerevisiae deletion strains, locus YLR342W, strain FKS1, active compounds read low 0.983 | S. cerevisiae deletion strains, locus YLR357W, strain rsc2, active compounds read low 0.932 | S. cerevisiae deletion strains, locus YLR370C, strain arc18, active compounds read low 0.982 | S. cerevisiae deletion strains, locus YLR371W, strain rom2, active compounds read low 0.994 | S. cerevisiae deletion strains, locus YLR384C, strain iki3, active compounds read low 0.983 | S. cerevisiae deletion strains, locus YLR418C, strain cdc73, active compounds read low 1 | S. cerevisiae deletion strains, locus YML016C, strain PPZ1, active compounds read low 0.98 | S. cerevisiae deletion strains, locus YML032C, strain rad52, active compounds read low 0.979 | S. cerevisiae deletion strains, locus YML120C, strain ndi1, active compounds read low 0.977 | S. cerevisiae deletion strains, locus YML124C, strain tub3, active compounds read low 0.989 | S. cerevisiae deletion strains, locus YMR058W, strain fet3, active compounds read low 0.976 | S. cerevisiae deletion strains, locus YMR078C, strain ctf18, active compounds read low 0.995 | S. cerevisiae deletion strains, locus YMR125W, strain sto1, active compounds read low 0.969 | S. cerevisiae deletion strains, locus YMR129W, active compounds read low 0.984 | S. cerevisiae deletion strains, locus YMR205C, strain PFK2, active compounds read low 0.964 | S. cerevisiae deletion strains, locus YMR223W, strain ubp8, active compounds read low 1.01 | S. cerevisiae deletion strains, locus YMR231W, strain pep5, active compounds read low 0.989 | S. cerevisiae deletion strains, locus YMR263W, strain SAP30, active compounds read low 0.983 | S. cerevisiae deletion strains, locus YMR307W, strain GAS1, active compounds read low 1.08 and 1.01 | S. cerevisiae deletion strains, locus YNL067W, strain RPL9B, active compounds read low 0.969 | S. cerevisiae deletion strains, locus YNL071W, strain lat1, active compounds read low 0.963 | S. cerevisiae deletion strains, locus YNL153C, strain GIM3, active compounds read low 0.945 | S. cerevisiae deletion strains, locus YNL175C, strain NOP13, active compounds read low 0.999 | S. cerevisiae deletion strains, locus YNL183C, strain NPR1, active compounds read low 0.943 | S. cerevisiae deletion strains, locus YNL197C, strain WHI3, active compounds read low 1 | S. cerevisiae deletion strains, locus YNL209W, strain ssb2, active compounds read low 0.989 | S. cerevisiae deletion strains, locus YNL224C, strain SQS1, active compounds read low 0.998 | S. cerevisiae deletion strains, locus YNL233W, strain BNI4, active compounds read low 0.956 | S. cerevisiae deletion strains, locus YNL248C, strain rpa49, active compounds read low 0.976 | S. cerevisiae deletion strains, locus YNL250W, strain rad50, active compounds read low 0.973 | S. cerevisiae deletion strains, locus YNL271C, strain bni1, active compounds read low 0.986 | S. cerevisiae deletion strains, locus YNL298W, strain CLA4, active compounds read low 0.999 | S. cerevisiae deletion strains, locus YNL307C, strain MCK1, active compounds read low 0.993 | S. cerevisiae deletion strains, locus YNL322C, strain KRE1 (second series), active compounds read low 0.964 | S. cerevisiae deletion strains, locus YNL322C, strain KRE1, active compounds read low 0.997 | S. cerevisiae deletion strains, locus YNR049C, strain mso1, active compounds read low 0.979 | S. cerevisiae deletion strains, locus YNR052C, strain pop2, active compounds read low 0.992 | S. cerevisiae deletion strains, locus YOL006C, strain TOP1, active compounds read low 0.781 | S. cerevisiae deletion strains, locus YOL012C, strain htz1 1.02 | S. cerevisiae deletion strains, locus YOL147C, strain pex11, active compounds read low 0.992 | S. cerevisiae deletion strains, locus YOR001W, strain rrp6, active compounds read low 0.991 | S. cerevisiae deletion strains, locus YOR061W, strain CKA2, active compounds read low 0.965 | S. cerevisiae deletion strains, locus YOR069W, strain VPS5, active compounds read low 0.987 | S. cerevisiae deletion strains, locus YOR070C, strain gyp1, active compounds read low 0.974 | S. cerevisiae deletion strains, locus YOR080W, strain dia2, active compounds read low 0.975 | S. cerevisiae deletion strains, locus YOR083W, strain WHI5 (second series), active compounds read low 1.02 | S. cerevisiae deletion strains, locus YOR083W, strain WHI5, active compounds read low 0.984 | S. cerevisiae deletion strains, locus YOR106W, strain vam3, active compounds read low 0.977 | S. cerevisiae deletion strains, locus YOR136W, strain idh2, active compounds read low 0.983 | S. cerevisiae deletion strains, locus YOR144C, strain elg1, active compounds read low 0.996 | S. cerevisiae deletion strains, locus YOR184W, strain ser1, active compounds read low 0.992 | S. cerevisiae deletion strains, locus YOR231W, strain MKK1, active compounds read low 1 | S. cerevisiae deletion strains, locus YOR265W, strain rbl2, active compounds read low 0.969 | S. cerevisiae deletion strains, locus YOR270C, strain vph1, active compounds read low 0.902 | S. cerevisiae deletion strains, locus YOR290C, strain snf2, active compounds read low 0.939 | S. cerevisiae deletion strains, locus YOR316C, strain cot1, active compounds read low 0.99 | S. cerevisiae deletion strains, locus YPL051W, strain arl3, active compounds read low 0.982 | S. cerevisiae deletion strains, locus YPL078C, strain atp4, active compounds read low 0.975 | S. cerevisiae deletion strains, locus YPL106C, strain sse1, active compounds read low 0.971 | S. cerevisiae deletion strains, locus YPL240C, strain hsp82, active compounds read low 0.984 | S. cerevisiae deletion strains, locus YPL241C, strain CIN2, active compounds read low 0.997 | S. cerevisiae deletion strains, locus YPL256C, strain CLN2, active compounds read low 1.01 | S. cerevisiae deletion strains, locus YPR119W, strain clb2, active compounds read low 0.99 | S. cerevisiae deletion strains, locus YPR141C, strain kar3, active compounds read low 0.984 | S. cerevisiae deletion strains, locus YPR163C, strain tif3, active compounds read low 0.991 | S. cerevisiae deletion strains, locus YPR167C, strain met16, active compounds read low 1 | S. cerevisiae deletion strains, strain wtn01, active compounds read low 1.03 | S. cerevisiae strains, strain wild type, active compounds read low 0.979
